Measured potencies and affinities stand elsewhere. Active and inactive are the calls of the source.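 How the source made its calls: active means Loss of cell signal with fitted half-effect dose at or below twice the top valid tested dose; inconclusive means Poor fit, or flat fit from -70 to -30 percent; inactive means Half-effect above limit, rising signal, or flat within 30 percent.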

This test in a line: HEK293T cell cytotoxicity, dose response, cytotoxicity control for HIV Vif inhibitor project, cherry-picks (AID 652208). The settings on record: HEK293T viability, CellTiter-Glo luminescence, 24 h; series mostly up to 26 µM.
As to `CCCn1c(=O)c(C(=O)Nc2ncccc2O)c(O)c2ccccc21`, the call was inactive.
Consider `O=C(c1cc(COc2cccc3cccnc23)on1)N1CCC[C@H]1CO`, for which the result was inactive.
Take `CCN1C(=O)NC(c2ccccc2)C1=O` (stereo not drawn): the result was inactive.
Regarding `CCN(CC)C(=O)c1ccc(C(=O)c2c(C)cc(C)cc2C)cc1`, the result was inactive.
As for `COc1ccccc1NC(=O)c1ccccc1NC(=O)c1ccccn1`, the entry is “inactive”; as for `Cc1nnc2ccc(-c3cccc(NS(=O)(=O)c4cc(F)ccc4F)c3)nn12`, “inactive”.
In the case of `O=C(NC1CCCc2ccccc21)c1ccccc1Br` (stereo not drawn), the call was inactive.
For the compound `CCCCOc1ncnc2c1[nH]c1ccccc12`, the call was inactive.
As to `CC(C)C(NC(=O)c1ccccc1NC(=O)C(C)(C)C)C(=O)N1CCOCC1` (stereo not drawn), the compound was classed as inactive.
For the compound `CCn1c(SCc2ccc(C(=O)Nc3nccs3)cc2)nnc1-c1ccc(N)cc1`, the call was inactive.
As for `O=C(c1ccc2c(c1)OCO2)N(CC1CCCO1)C1(C(=O)NC2CCCC2)CCCCC1` (stereo not drawn), the call was inactive.
In the case of `COc1ccc(CCNC(=O)[C@@H](NC(N)=O)C(C)C)cc1`, the compound was called inactive.
Next, `Oc1[nH]c(=S)sc1/C=C1\C(c2ccccc2)=Nc2ccccc21`: “inactive”.
Next, `COc1ccc(Br)cc1C(=O)Nc1ccc(N2CCCC2)cc1`: “inactive”; `CC(O)CN(C)CC/C=C1/c2ccccc2CSc2ccccc21` (stereo not drawn): “inactive”; `CN(C)c1ccc(/C=C/C(=O)c2ccc3c(c2)OCO3)cc1`: “inactive”.
As for `COc1ccc([C@H]2CC(=O)C=C(c3cc4ccccc4s3)C2)cc1`, the entry is “inactive”; as for `Cc1nnc2ccc(-c3cccc(NS(=O)(=O)c4ccccc4Cl)c3)nn12`, “inactive”.
As to `COc1ccc(OCCN2CCC(C(=O)NC(c3ccccn3)c3ccccc3OC)CC2)cc1` (stereo not drawn), the call was inactive.
Turning to `O=S(=O)(Nc1nc2ccccc2nc1NCc1ccco1)c1ccc(Cl)cc1`, the result was inactive.
As to `CCCCOc1cccc2c(=O)n(CC(=O)Nc3ccc4c(c3)OCCO4)ccc12`, the call was inactive.
As for `N#CC(C(=O)NCCc1ccccc1)c1nc2ccccc2nc1N1CCOCC1` (stereo not drawn), the call was inactive.
Next, `COc1ccc(OC)c(NC(=O)c2cc3ccccc3cc2OC)c1`: “inactive”.
With `COc1ccc(CN(C(=O)Cn2nnc(-c3ccc(C)o3)n2)C(C(=O)NCC2CCCO2)c2ccco2)cc1` (stereo not drawn), the call was inactive.
`CCOC(=O)C1(Cc2ccccc2)CCN(Cc2csc(C(C)=O)c2)CC1`: the result was inactive.
Next, `CCN1c2ccccc2NC2C1C(C(C)=O)C(=O)N2c1ccc(Cl)cc1` (stereo not drawn): “inactive”; `COc1cc2ccccc2cc1C(=O)Nc1ccc(Cl)cn1`: “inactive”; `CCCn1nnc(NC(=O)C(c2ccccc2)c2ccccc2)n1`: “inactive”.
As to `COC(=O)c1cc(Cl)c(NC(=O)c2cc3ccccc3o2)cc1OC`, the compound was called inactive.
Take `NC(=O)c1sc2nc(-c3ccccc3)ccc2c1N`: the compound was classed as inactive.
Regarding `CCOc1ccc(NC(=O)CN(C)C(=O)c2cc(S(=O)(=O)N3CCCCC3)ccc2Cl)cc1OCC`, the call was inactive.
As for `COc1ccc(OC)c(/C(O)=C/C(=O)C(=O)Nc2cc(C)ccc2OC)c1`, the entry is “inactive”; as for `CN(Cc1ccccc1)C(=O)CCC1CCN(C(=O)c2ccco2)CC1`, “inactive”; as for `CC1Cc2ccccc2N1C(=O)COC(=O)c1ccccc1NCCO` (stereo not drawn), “inactive”.
For the compound `O=C1/C(=C/c2ccc(N3CCCC3)cc2)NC(=S)N1C1CC1`, the result was inactive.
For the compound `O=C(CCCCn1ccc(=O)[nH]c1=O)Nc1ccc(O)c(C(=O)O)c1`, the result was inactive.
In the case of `CC(=O)Nc1cc(NC(=O)C2C3C=CC(C3)C2C(=O)O)ccc1Cl` (stereo not drawn), the compound was classed as inactive.
Next, `Cc1nnc2ccc(-c3ccc(NS(=O)(=O)c4ccc(F)cc4F)cc3)nn12`: “inactive”.

Source of the values: PubChem BioAssay AID652208 (Broad Institute, 2013).
